36 compounds from PubChem BioAssay AID1347414 (National Center for Advancing Translational Sciences (NCATS), 2020) can be followed below.

Results filed as inconclusive are left out. Values without a mark were called inactive. The source made the active and inactive calls. Calls come from the whole dose curve; as a rule, active = well fitted inhibition curve with a large enough effect; inconclusive = small, poorly fitted or top-dose-only effect; inactive = no such curve, though single readings can be large or run the other way. Numbered stars: 1 amine (or outer) side, 2 acyl side, 3 side chain; on linkers, the order of the positions; unused ones are H or OH. Bridge positions count the residues as written; N and C are the ends. Square brackets hold non-standard residues; d marks the D form. Peptide text beside a SMILES is read from it. I, II: the chains in the order shown. Actinocin(9to1) = Cc1c2oc3c(C)ccc(C(=O)[*:1])c3nc-2c(C(=O)[*:2])c(N)c1=O; NMeV = CN[C@H](C(=O)O)C(C)C; Sar = CNCC(=O)O
% is set by controls: 0 for no effect and ±100 for the full control effect; potency is the fitted concentration of half-maximal effect.

This test is described as follows: qHTS to identify inhibitors of the type 1 interferon - major histocompatibility complex class I in skeletal muscle: Secondary screen by immunofluorescence.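 For activity change, negative = inhibition: digitonin at 100 µM served as the cytotoxic control.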 Note: nearly all actives have a fitted effect of over 70% in size. The following applies: C25cl48 myoblasts, IFN-b induced HLA-ABC immunofluorescence, 24 h; series mostly up to 49.8 µM; activity change, negative = inhibition: at the top concentration. Summed up:
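HLA-ABC immunofluorescence, with nuclear and cell-body stains, was quantified by laser scanning cytometry. Read-out followed 24 h of IFN-beta (4.0 ng/ml) stimulation of C25cl48 human myoblasts with compounds titrated 1:3 over 11 points from 50 uM, with ruxolitinib as inhibitor control.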
As for `COc1cccc2c1C(=O)c1c(O)c3c(c(O)c1C2=O)C[C@@](O)(/C(CO)=N/NC(=O)CCCCCN1C(=O)C=CC1=O)C[C@@H]3O[C@H]1C[C@H](N)[C@H](O)[C@H](C)O1`, the Potency was 1.02 µM (active).

Regarding `CC[C@]1(O)C[C@H]2CN(CCc3c([nH]c4ccccc34)[C@@](C(=O)OC)(c3cc4c(cc3OC)N(C=O)[C@H]3[C@@](O)(C(=O)OC)[C@H](OC(C)=O)[C@]5(CC)C=CCN6CC[C@]43[C@@H]65)C2)C1`, the “activity change, negative = inhibition” value was 3.61%.

For `C=CC(=O)N1CCc2ccc(-n3c(=O)ccc4cnc5ccc(-c6cnn(C)c6)cc5c43)cc21`, the Potency is 2.89 µM (active).

`Cc1c2oc3c(C)ccc(C(=O)N[C@@H]4C(=O)N[C@H](C(C)C)C(=O)N5CCC[C@H]5C(=O)N(C)CC(=O)N(C)[C@@H](C(C)C)C(=O)O[C@@H]4C)c3nc-2c(C(=O)N[C@@H]2C(=O)N[C@H](C(C)C)C(=O)N3CCC[C@H]3C(=O)N(C)CC(=O)N(C)[C@@H](C(C)C)C(=O)O[C@@H]2C)c(N)c1=O` (I: T[dV]P[Sar][NMeV] / II: T[dV]P[Sar][NMeV]; ester I:1-I:C, II:1-II:C; linker I:N-II:N via Actinocin(9to1)): the Potency is 0.0576 µM (active).

With `Cc1cc(O)c(-c2ccc([C@@H](C)CN(C)C)cc2)c2c1[nH]c(=O)c1sccc12`, the Potency was 0.0814 µM (active).

In the case of `Cc1cc(Nc2cc(NC(=O)c3c(Cl)cccc3Cl)ccn2)nc(N)n1`, the Potency was 2.05 µM (active).

In the case of `CC[C@@]1(O)C(=O)OCc2c1cc1n(c2=O)Cc2cc3c(CN(C)C)c(O)ccc3nc2-1`, the Potency is 7.26 µM (active).

For the compound `N#CCC1(n2cc(-c3ncnc4[nH]ccc34)cn2)CN(C2CCN(C(=O)c3ccnc(C(F)(F)F)c3F)CC2)C1`, the Potency was 1.29 µM (active).

On to `CC1(COc2ccc3c(c2)ncn3-c2ccc3cccc(N4CCC(N)CC4)c3n2)COC1`, for which the Potency was 5.14 µM (active).

On to `COc1ccc(CNc2nc(N(CCO)CCO)nc3c2ncn3C(C)C)cc1`, for which the Potency is 8.14 µM (active).

As for `CCC[C@H](NC(=O)/C(C#N)=C/c1cccc(Br)n1)c1ccccc1`, the Potency is 6.47 µM (active).

As for `CN(c1ncccc1CNc1nc(Nc2ccc3c(c2)CC(=O)N3)ncc1C(F)(F)F)S(C)(=O)=O`, the Potency is 5.76 µM (active).

In the case of `O=C(NC1CCNCC1)c1[nH]ncc1NC(=O)c1c(Cl)cccc1Cl`, the Potency is 0.258 µM (active).

As to `CC(C)C[C@H](NC(=O)[C@H](Cc1ccccc1)NC(=O)c1cnccn1)B(O)O`, the Potency was 0.0257 µM (active).

Turning to `c1cc(Nc2cc(C3CC3)[nH]n2)nc(Nc2ccc3nc[nH]c3c2)n1`, the Potency was 0.647 µM (active).

In the case of `Cc1ccc([N+](=O)[O-])cc1S(=O)(=O)N(C)/N=C/c1cnc2ccc(Br)cn12`, the Potency is 0.162 µM (active).

For the compound `Cc1ccc2nc(NCCN)c3ncc(C)n3c2c1`, the Potency was 4.08 µM (active).

Take `OCCCNc1cc(-c2ccnc(Nc3cccc(Cl)c3)n2)ccn1`: the Potency is 0.0814 µM (active).

On to `C/C=C1\NC(=O)[C@H]2CSSCCC=C[C@H](CC(=O)N[C@H](C(C)C)C(=O)N2)OC(=O)[C@H](C(C)C)NC1=O`, for which the Potency was 0.0058 µM (active).

For `CC(C)c1cnn2c(NCc3ccccc3)cc(N[C@@H](CO)[C@H](O)CO)nc12`, the Potency is 0.914 µM (active).

`CC(C)c1c2cc(-c3ccnc(NC4CCC(NC5CCOCC5)CC4)n3)ccc2nn1C` (stereo unspecified): the Potency was 0.145 µM (active).

`CC(C)(C)c1nc2c3cc[nH]c(=O)c3c3cc(F)ccc3c2[nH]1`: the Potency was 0.514 µM (active).

Turning to `Nc1nc(Nc2ccc(S(N)(=O)=O)cc2)nn1C(=O)c1c(F)cccc1F`, the Potency is 2.05 µM (active).

For `CC1=C(CO)C(=O)O[C@@H]([C@@H](C)[C@H]2CC[C@H]3[C@@H]4C[C@H]5O[C@]56[C@@H](O)C=CC(=O)[C@]6(C)[C@H]4CC[C@]23C)C1`, the Potency was 0.726 µM (active).

In the case of `Cc1c[nH]c2nc(Nc3ccc(N4CCN(C)CC4)c(F)c3)nc(-c3cccc(CC#N)c3)c12`, the Potency is 1.62 µM (active).

With `N#CC[C@H](C1CCCC1)n1cc(-c2ncnc3[nH]ccc23)cn1`, the Potency was 0.458 µM (active).

For the compound `O=C(CCCCCCC(=O)Nc1ccccc1)NO`, the Potency is 0.914 µM (active).

With `O=C1Nc2ccccc2C1(c1ccc(O)cc1)c1ccc(O)cc1`, the “activity change, negative = inhibition” value is 0.682%.

Consider `COc1ncc(Nc2ncc(C(C)N3CCN(S(C)(=O)=O)CC3)cc2-c2nc(C)nc(N)n2)cc1F` (stereo unspecified), for which the “activity change, negative = inhibition” value is -17.3%.

Take `NC(=O)Nc1sc(-c2ccc(F)cc2)cc1C(N)=O`: the Potency was 1.45 µM (active).

On to `CC[C@@]1(O)C(=O)OCc2c1cc1n(c2=O)Cc2c-1nc1cc(F)c(C)c3c1c2[C@@H](N)CC3`, for which the Potency is 1.29 µM (active).

In the case of `C#Cc1cccc(Nc2ncnc3cc(OC)c(OCCCCCCC(=O)NO)cc23)c1`, the Potency was 0.289 µM (active).

`OC1CCC(Oc2cccc3cnc(Nc4ccc5nc[nH]c5c4)nc23)CC1` (stereo unspecified): the Potency is 1.02 µM (active).

Regarding `CCc1c2c(nc3ccc(O)cc13)-c1cc3c(c(=O)n1C2)COC(=O)[C@]3(O)CC`, the Potency is 2.57 µM (active).

`CC(=O)NCC(=O)N1[C@@H]2CC[C@H]1c1ccc(Nc3ncc(C(F)(F)F)c(NC4CCC4)n3)cc12`: the Potency is 14.5 µM (active).

For `Cc1sc2c(c1C)C(c1ccc(Cl)cc1)=N[C@@H](CC(=O)Nc1ccc(OCCOCCOCCOCCNc3cccc4c3C(=O)N(C3CCC(=O)NC3=O)C4=O)cc1)c1nnc(C)n1-2` (stereo partly specified), the Potency is 0.0914 µM (active).
